# According to publication PMC13423814:
# Key:
# [1] = biological target: 26S proteasome non-ATPase regulatory subunit 5 (UniProt Q16401)
# Histone H2B type 1-L = Histone H2B type 1-L (UniProt Q99880)
# [2] = biological target: Large ribosomal subunit protein eL28 (UniProt P46779)
# Twinfilin-1 = Twinfilin-1 (UniProt Q12792)
# [3] = biological target: Heterochromatin protein 1-binding protein 3 (UniProt Q5SSJ5)
# Chain of Histone H2A.V, Q71UI9 (Q71UI9 whole entry): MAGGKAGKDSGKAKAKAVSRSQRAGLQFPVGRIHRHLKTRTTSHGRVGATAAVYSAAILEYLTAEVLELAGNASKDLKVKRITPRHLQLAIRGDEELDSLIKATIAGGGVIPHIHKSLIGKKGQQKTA
# Chain of 26S proteasome non-ATPase regulatory subunit 5 (Q16401 whole entry): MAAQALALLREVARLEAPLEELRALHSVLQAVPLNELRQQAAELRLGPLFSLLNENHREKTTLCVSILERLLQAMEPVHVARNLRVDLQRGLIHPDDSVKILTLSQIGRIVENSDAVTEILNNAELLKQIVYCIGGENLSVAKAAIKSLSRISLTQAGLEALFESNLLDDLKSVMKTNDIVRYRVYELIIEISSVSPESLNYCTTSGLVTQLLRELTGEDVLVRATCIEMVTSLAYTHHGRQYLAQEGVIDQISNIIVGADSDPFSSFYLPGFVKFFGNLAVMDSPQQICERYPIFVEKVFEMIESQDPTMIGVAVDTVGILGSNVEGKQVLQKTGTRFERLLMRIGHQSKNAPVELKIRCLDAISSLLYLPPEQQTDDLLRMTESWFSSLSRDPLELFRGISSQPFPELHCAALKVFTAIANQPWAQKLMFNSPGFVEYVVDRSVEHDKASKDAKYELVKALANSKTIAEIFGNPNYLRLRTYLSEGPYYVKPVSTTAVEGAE
# Chain of 26S proteasome regulatory subunit 4, P62191 (P62191 whole entry): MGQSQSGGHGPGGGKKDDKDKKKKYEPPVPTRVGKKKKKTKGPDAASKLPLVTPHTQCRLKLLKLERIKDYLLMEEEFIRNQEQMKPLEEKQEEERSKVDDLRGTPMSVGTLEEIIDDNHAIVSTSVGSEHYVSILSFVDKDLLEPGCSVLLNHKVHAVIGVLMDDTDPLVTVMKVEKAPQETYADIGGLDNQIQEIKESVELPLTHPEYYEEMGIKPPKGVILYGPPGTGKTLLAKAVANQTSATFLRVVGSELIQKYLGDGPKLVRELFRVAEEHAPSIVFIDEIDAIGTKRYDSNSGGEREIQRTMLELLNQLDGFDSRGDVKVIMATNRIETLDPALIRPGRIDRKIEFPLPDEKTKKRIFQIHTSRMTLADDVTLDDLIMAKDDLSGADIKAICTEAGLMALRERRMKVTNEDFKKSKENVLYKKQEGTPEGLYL
substance,measurement,setting,value
"26S proteasome regulatory subunit 4, P62191",listed as a hit,[1],yes
"Histone H2A.V, Q71UI9",listed as a hit,Histone H2B type 1-L,yes
"Calmodulin-3, P0DP25",listed as a hit,[2],yes
"Actin, cytoplasmic 1, P60709",listed as a hit,Twinfilin-1,yes
"Histone H4, P62805",listed as a hit,[3],yes
